Screening results deposited in PubChem BioAssay by National Center for Advancing Translational Sciences (NCATS).
D3 antag = antagonists of human D3 dopamine receptor. D3R cells, DiscoveRx beta-arrestin luminescence, antagonist mode; hits give low values. actives 2.5% (n = 360,000). max response, negative = inhibition, %; in the data active = max response below about -50%; inconclusive = no clear call, values can overlap the other calls
Target sequence (P35462 whole entry, looked up): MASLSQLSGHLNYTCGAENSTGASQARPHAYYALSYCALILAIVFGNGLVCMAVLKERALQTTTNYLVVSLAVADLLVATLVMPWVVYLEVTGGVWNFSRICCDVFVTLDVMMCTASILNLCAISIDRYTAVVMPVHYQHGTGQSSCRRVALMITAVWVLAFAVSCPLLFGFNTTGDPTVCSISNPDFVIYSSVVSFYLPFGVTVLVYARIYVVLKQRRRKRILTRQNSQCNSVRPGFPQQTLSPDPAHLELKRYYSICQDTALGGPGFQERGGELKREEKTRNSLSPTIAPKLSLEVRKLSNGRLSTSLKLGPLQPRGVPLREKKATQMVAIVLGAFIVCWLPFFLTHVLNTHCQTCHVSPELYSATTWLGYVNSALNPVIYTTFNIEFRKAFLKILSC
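Cells plated overnight at 1500 cells/well, then exposed to library compounds with dopamine controls for 90 minutes at 37 degrees C. DiscoveRx reagent added for 30–60 minutes at room temperature; luminescence read, quantitative HTS format.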
ClpP mod = qHTS Assay for Activators of ClpP; Potency, µM (top dose mostly 57.5 µM); actives 1.9% (n = 340,000); purified B. subtilis ClpP, FRET peptide cleavage, 20 min; AID 651965, 2013; ATP-dependent Clp protease proteolytic subunit (Bacillus subtilis (strain 168)), P80244; active = well fitted falling curve with a large enough effect; inconclusive = small, poorly fitted or top-dose-only effect; inactive = no such curve, though single readings can be large or run the other way; also: the source files actives as falling curves though it sought activators and does not explain the sign; nearly all actives have a fitted effect of over 65% in size
Target sequence (P80244 whole entry, looked up): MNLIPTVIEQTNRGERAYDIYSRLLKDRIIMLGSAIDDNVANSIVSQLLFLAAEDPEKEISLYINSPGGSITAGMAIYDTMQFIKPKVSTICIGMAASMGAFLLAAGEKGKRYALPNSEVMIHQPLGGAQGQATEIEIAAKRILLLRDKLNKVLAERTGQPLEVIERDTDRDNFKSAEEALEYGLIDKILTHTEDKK
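Buffer: 100 mM Tris/HCl pH8, 100 mM KCl, 0.05% low protease BSA, 2.5% glycerol, 0.01% Tween-20. ClpP 10 microg/mL final; 20 min RT; delta FRET normalized to ADEP and DMSO controls.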
DT40 TDP1 no CPT = qHTS for Inhibitors of human tyrosyl-DNA phosphodiesterase 1 (TDP1): qHTS in cells in absence of CPT; DT40 Tdp1-/- hTDP1 cells, no CPT, ATP luminescence, 48 h; Potency, µM (titrated, usually from 46.2 µM), most hits filed as inhibitors; actives 15% (n = 420,000); also: nearly all actives have a fitted effect of over 55% in size
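Readout: luminescence from CellTiter-Glo after 30 min in the dark at RT. Cells: DT40 Tdp1-/- with stable hTDP1, 400/well. Exposure: compounds alone, ≥48 hr, 37 °C.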
IL1B secr inh = inhibitors of inflammasome signaling (IL-1 beta secretion); activity change, % at 57.5 µM; THP-1 LPS/ATP IL-1B secretion, AlphaLISA, 16 h; hits give low values; AID 743279; actives 4.7% (n = 360,000); in the data active = activity change below about -50%; inconclusive = mostly about -30% to -49%
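Secreted IL-1B measured by AlphaLISA bead assay after 16 h compound exposure of THP-1 cells; compounds (final up to 57.5 uM) added 1 h before LPS (250 ng/mL) and ATP (1.25 mM) stimulation; lower signal means less secretion.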
D3 ag = agonists of human D3 dopamine receptor; AID 652048; max activation, %; D3R DiscoveRx beta-arrestin cells, luminescence, 90 min; actives 0.58% (n = 410,000); P35462; in the data active = max activation above about 30%
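Agonist mode: compounds and dopamine controls were applied to plated cells for 90 min at 37 degrees C after an overnight attachment at 1500 cells/well. Luminescent read-out followed 30 - 60 minutes at room temperature with DiscoveRx detection reagent.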
DT40 TDP1 CPT = DT40-hTDP1 cell growth loss with CPT; chicken DT40 Tdp1-/-;hTDP1 cells + 20 nM CPT, ATP luminescence, 48 h; Potency, µM (highest dose often 46.2 µM), most hits filed as inhibitors; actives 12% (n = 420,000); AID 686979; also: nearly all actives have a fitted effect of over 55% in size
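Chicken DT40 Tdp1-/- cells stably complemented with human TDP1 were seeded at 400 cells/well in medium containing 20 nM camptothecin, exposed to pin-transferred compounds, and grown at 37 °C for at least 48 hr. Viability was read as ATP luminescence.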
A number is an active result; ! = a repeat was not active. This is a sample that favours compounds with a hit; in the whole collection about 21% have one here. Unless noted, calls follow the shape of the dose curve; as a rule, active = well fitted inhibition curve with a large enough effect; inconclusive = small, poorly fitted or top-dose-only effect; inactive = flat fitted curve, though single readings scatter.

Cc1cc(C)n(CCC(=O)N2CCN(S(=O)(=O)c3ccccc3)CC2)n1 was read as D3 antag inactive, ClpP mod inactive, DT40 TDP1 no CPT inactive, IL1B secr inh inactive, D3 ag inactive and DT40 TDP1 CPT inactive.
CCN1/C(=C/C(C)=O)Sc2ccc(OC)cc21 was read as D3 antag inactive, ClpP mod inactive, DT40 TDP1 no CPT 13µM, IL1B secr inh inactive, D3 ag inactive and DT40 TDP1 CPT 7.1µM!.
`Cc1cccc(C)c1NC(=S)N=Nc1c(O)n(C)c2ccc(S(=O)(=O)N3CCOCC3)cc12` gave D3 antag inactive, ClpP mod inactive, DT40 TDP1 no CPT 4.1µM, IL1B secr inh inactive, D3 ag inactive and DT40 TDP1 CPT 2.6µM.
O=[N+]([O-])c1ccc(S(=O)(=O)N/N=C/c2ccsc2)cc1 was read as D3 antag inactive, ClpP mod inactive, DT40 TDP1 no CPT inactive, IL1B secr inh inactive, D3 ag inactive and DT40 TDP1 CPT inactive.
For Cc1ccc(Nc2c(-c3ccccc3O)nc3cc(C)ccn23)cc1 the results were ClpP mod 28.2µM, DT40 TDP1 no CPT inconclusive, D3 ag inactive and DT40 TDP1 CPT inconclusive.
CCCOc1c(OC)cccc1C1CC(=O)Nc2cc3c(cc21)OCCO3 (stereo unspecified) was read as D3 antag inactive, ClpP mod inactive, DT40 TDP1 no CPT 13µM, IL1B secr inh inactive, D3 ag inactive and DT40 TDP1 CPT inconclusive.
O=C(NC(=S)Nc1ccc(N2CCCCC2)c(Cl)c1)c1ccc2c(c1)OCCO2 was read as D3 antag inactive, ClpP mod inactive, DT40 TDP1 no CPT 21µM, IL1B secr inh inactive, D3 ag inactive and DT40 TDP1 CPT 16µM.
`Cc1ccc2oc(C(=O)N(C)Cc3ccc(C)o3)c(C)c2c1` gave D3 antag inactive, ClpP mod inactive, DT40 TDP1 no CPT 16.4µM, IL1B secr inh inactive, D3 ag inactive and DT40 TDP1 CPT 8.2µM.
For O=C(C[C@H]1C/C=C\CC[C@H](Cc2ccc(F)cc2)C(=O)OCCNC1=O)NCCO the results were D3 antag inactive, ClpP mod inactive, DT40 TDP1 no CPT inactive, IL1B secr inh inactive, D3 ag inactive and DT40 TDP1 CPT inactive.
CCN(CC)S(=O)(=O)c1ccc(N2CCOCC2)c(NC(=O)C2=COCCO2)c1 was read as D3 antag inactive, ClpP mod inactive, DT40 TDP1 no CPT inconclusive, IL1B secr inh inactive, D3 ag inactive and DT40 TDP1 CPT inconclusive.
`CCc1cc2ccc(C)cc2nc1SCC(=O)Nc1c[nH]c(=O)[nH]c1=O` gave D3 antag inactive, ClpP mod inactive, DT40 TDP1 no CPT inconclusive, IL1B secr inh inactive, D3 ag inactive and DT40 TDP1 CPT inactive.
`CN(NC(=O)c1cccc(Cl)c1)c1nc(-c2ccccc2)nnc1C(F)(F)F` gave D3 antag inactive, ClpP mod inactive, DT40 TDP1 no CPT 12µM, IL1B secr inh inactive, D3 ag inactive and DT40 TDP1 CPT 18µM.
`CCN(C(=O)COC(=O)c1c2c(nc3ccccc13)CCC2)c1c(N)n(Cc2ccccc2)c(=O)[nH]c1=O` gave D3 antag inactive, ClpP mod inactive, DT40 TDP1 no CPT inactive, IL1B secr inh inconclusive, D3 ag inactive and DT40 TDP1 CPT inconclusive.
For Cc1cc2ccccc2nc1-c1ccccc1F the results were D3 antag inactive, ClpP mod inactive, DT40 TDP1 no CPT inconclusive, IL1B secr inh inactive, D3 ag inactive and DT40 TDP1 CPT inactive.
Cc1[nH]c2c(ccc3ccccc32)c1C1C(CCN)C1(C)C (stereo unspecified) was read as D3 antag inactive, ClpP mod inactive, DT40 TDP1 no CPT 23.1µM, IL1B secr inh inconclusive, D3 ag inactive and DT40 TDP1 CPT inconclusive.
C=CCn1c(C)cc(C(=O)Cn2ncc(Cl)c(Cl)c2=O)c1C was read as D3 antag -88, ClpP mod inactive, DT40 TDP1 no CPT 4.1µM, IL1B secr inh -102, D3 ag inactive and DT40 TDP1 CPT 5.8µM.
CCc1ccc(CN(C)CC(O)COc2cccc3ccccc23)cc1 (stereo unspecified) was read as D3 antag inactive, DT40 TDP1 no CPT inconclusive, IL1B secr inh -99.1, D3 ag inactive and DT40 TDP1 CPT inconclusive.
`CCOc1cc(N2CCOCC2)c(OCC)cc1NC(=O)Cc1ccc(OC)c(OC)c1` gave D3 antag inactive, ClpP mod inactive, DT40 TDP1 no CPT 23.1µM, IL1B secr inh inactive, D3 ag inactive and DT40 TDP1 CPT inconclusive.
For Cc1cccc(C)c1NC(=O)CCS(=O)(=O)c1ccc2c(c1)n(C)c(=O)c(=O)n2C the results were ClpP mod inactive, DT40 TDP1 no CPT inactive, D3 ag inactive and DT40 TDP1 CPT inactive.
Screening CCOC(=O)c1cnn(-c2ccccc2)c1-n1cccc1C(=O)C(=O)Nc1ccc(OC)cc1 returned D3 antag inactive, ClpP mod inactive, DT40 TDP1 no CPT inconclusive, IL1B secr inh inactive, D3 ag inactive and DT40 TDP1 CPT inconclusive.
`O=[N+]([O-])c1ccc(NN=C2CCCCC2)c([N+](=O)[O-])c1` gave D3 antag inactive, DT40 TDP1 no CPT inconclusive, IL1B secr inh inactive, D3 ag inactive and DT40 TDP1 CPT inconclusive.
CCOC(=O)C1(CCCc2ccccc2)CCN(C2CCN(C(C)=O)CC2)CC1 was read as D3 antag inactive, ClpP mod inactive, DT40 TDP1 no CPT inconclusive, IL1B secr inh inactive, D3 ag inactive and DT40 TDP1 CPT inconclusive.
For COc1ccc(C2CC(C(F)(F)F)n3nc(C(=O)NCc4cn(C)nc4C)c(Cl)c3N2)cc1 (stereo unspecified) the results were D3 antag inactive, ClpP mod inactive, DT40 TDP1 no CPT 10µM, IL1B secr inh inactive, D3 ag inactive and DT40 TDP1 CPT 13µM.
Cn1ccc2c(-c3ccc(C(=O)O)cc3)cc3c(c21)C1CCC3O1 (stereo unspecified) was read as D3 antag inactive, ClpP mod inactive, DT40 TDP1 no CPT inactive, IL1B secr inh inactive, D3 ag inactive and DT40 TDP1 CPT inactive.
Screening O=C(CS(=O)(=O)c1ccc(Cl)cc1)Nc1nccs1 returned D3 antag inactive, ClpP mod inactive, DT40 TDP1 no CPT inconclusive, IL1B secr inh inactive, D3 ag inactive and DT40 TDP1 CPT inactive.
`Cc1ccsc1C(=O)N(c1nc2ccccc2s1)c1c(C)cccc1C` gave D3 antag inactive, ClpP mod inconclusive, DT40 TDP1 no CPT 23µM, IL1B secr inh inactive, D3 ag inactive and DT40 TDP1 CPT inconclusive.
`Cc1cccc(NC(=O)C2CCN(C(=O)[C@@H]3Cc4ccccc4CN3)CC2)c1` gave D3 antag inactive, ClpP mod inactive, DT40 TDP1 no CPT inactive, IL1B secr inh inactive, D3 ag inactive and DT40 TDP1 CPT inactive.
